SMILES strings stand for the structures. A number with no mark means an inactive call. Records with an inconclusive call do not appear. Calls of active or inactive are those of the source. Calls come from the whole dose curve; as a rule, active = well fitted curve in the direction sought with a large enough effect; inconclusive = small, poorly fitted or top-dose-only effect, or another doubt; inactive = no such curve, though single readings can be large; an effect the other way counts as inactive or inconclusive.

Test [1] deals with Nanoluciferase (engineered Oplophorus gracilirostris luciferase). The experiment in a line: Primary Nanoluciferase (NLuc) qHTS assay for identification of artifact compounds. (AID 1845222).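 Note: NLuc secreted into diluted conditioned medium of S16 cells; series mostly up to about 54 µM; 0% = DMSO and -100% = no enzyme.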 The essentials:
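qHTS format, against NLuc in S16 cell-conditioned medium. Nano-Glo substrate 1:100 was added after 15 min at room temperature. Luminescence was taken after a further 5 min.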
(In general: Quantitative high-throughput screening tests each substance at several concentrations.)

A short description of test [2]: Primary redox qHTS assay for identification of artifact compounds. (AID 1845223).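 Note: 0% = DMSO and 100% = reference compound.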 The gist of the method:
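Redox-cycling detection via DTT (250 uM final) oxidation coupled to Amplex Red (25 uM)/HRP (250 mU/mL) in HBSS. 15 min preincubation plus 30 min after DTT, room temperature. Ex/Em 525/598 nm; 4-parameter Hill fit against DMSO and 10 uM DA3003.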

Test [3] addresses Cytochrome P450 3A4 (Homo sapiens) (UniProt P08684). The experiment in a line: qHTS for inhibitors of CYP3A4 against the NCATS DSHEA and TCM libraries (AID 1919971).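 Note: % is set by controls: 0 for no effect and ±100 for the full control effect; inhibition lowers luminescence from luciferin made by CYP3A4.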 The essentials:
(§1)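 Each CYP isoform and its pro-luciferin substrate, at isoform-specific final concentrations, were preincubated 15 min at RT with substances. NADPH regeneration solution (1x) started a 30-45 min reaction, and P450-Glo luminescence was read.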

For test [4], the target named is Cytochrome P450 2D6 (Homo sapiens) (UniProt P10635). Description: qHTS for inhibitors of CYP2D6 against the NCATS DSHEA and TCM libraries (AID 1919972). Note: % is set by controls: 0 for no effect and ±100 for the full control effect. The essentials: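 CYP2D6 enzyme with pro-luciferin substrate in manufacturer buffer (typically 100 mM KPO4), preincubated 15 min RT with substances (most at 19.5 nM upward); NADPH regeneration system (1x) started 30–45 min RT reaction; P450-Glo luminescence read after 30 min; quinidine as intraplate control.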
Chain of Cytochrome P450 2D6 (Homo sapiens) (P10635 whole entry, looked up): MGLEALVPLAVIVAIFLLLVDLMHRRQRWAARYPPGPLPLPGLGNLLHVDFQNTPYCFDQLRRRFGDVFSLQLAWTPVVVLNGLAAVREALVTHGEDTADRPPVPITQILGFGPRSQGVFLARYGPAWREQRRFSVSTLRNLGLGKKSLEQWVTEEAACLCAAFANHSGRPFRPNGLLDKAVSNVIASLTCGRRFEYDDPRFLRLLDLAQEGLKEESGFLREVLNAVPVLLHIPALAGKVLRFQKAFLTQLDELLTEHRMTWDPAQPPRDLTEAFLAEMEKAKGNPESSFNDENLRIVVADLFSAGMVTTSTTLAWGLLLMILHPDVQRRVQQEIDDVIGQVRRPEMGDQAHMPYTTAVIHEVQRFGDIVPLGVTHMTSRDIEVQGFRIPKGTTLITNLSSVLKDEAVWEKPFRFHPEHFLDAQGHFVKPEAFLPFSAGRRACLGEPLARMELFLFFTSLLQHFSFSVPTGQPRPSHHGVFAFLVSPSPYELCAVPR

Test [5] addresses Cytochrome P450 2C19 (Homo sapiens) (UniProt P33261). Description: qHTS for inhibitors of CYP2C19 against the NCATS DSHEA and TCM libraries (AID 1919974).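 Note: luminescence from luciferin released by CYP2C19 oxidation of a pro-luciferin substrate.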 Note: potency is the fitted concentration of half-maximal effect. The gist of the method:
as §1

Test [6] is described as follows: KB-3-1 P-gp reporter qHTS against the NCATS DSHEA and TCM libraries (AID 1919975). Note: 0% is about no effect. The essentials:
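KB-3-1 parental line, 1536-well qHTS: cells seeded, ~4 h attachment, pintool compound addition, ~72 h at 37C, then CellTiter-Glo, 30 min RT, luminescence. Concentration-response format.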

Test [7] in a line: qHTS Counterscreen for compound interference against the NCATS DSHEA and TCM libraries (AID 1919978).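 Note: compounds preincubated with 1 µM D-luciferin or buffer before detection reagent; % of control where 0% means no effect.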 As to conditions: firefly luciferase detection reagent interference, luminescence. The essentials: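 Compounds, titrated from 19.5 nM to 39.8 uM final, were pinned onto 1 uM D-luciferin or plain 100 mM potassium phosphate. After 15 min at room temperature, luciferin detection reagent was added for 30 min before the luminescence read.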

The target in test [8] is Cytochrome P450 2C9 (Homo sapiens) (UniProt P11712). The experiment in a line: qHTS for inhibitors of CYP2C9 against the NCATS DSHEA and TCM libraries (AID 1919973). Note: potency is the fitted concentration of half-maximal effect. The gist of the method: as §1
Chain of Cytochrome P450 2C9 (Homo sapiens) (P11712 whole entry, looked up): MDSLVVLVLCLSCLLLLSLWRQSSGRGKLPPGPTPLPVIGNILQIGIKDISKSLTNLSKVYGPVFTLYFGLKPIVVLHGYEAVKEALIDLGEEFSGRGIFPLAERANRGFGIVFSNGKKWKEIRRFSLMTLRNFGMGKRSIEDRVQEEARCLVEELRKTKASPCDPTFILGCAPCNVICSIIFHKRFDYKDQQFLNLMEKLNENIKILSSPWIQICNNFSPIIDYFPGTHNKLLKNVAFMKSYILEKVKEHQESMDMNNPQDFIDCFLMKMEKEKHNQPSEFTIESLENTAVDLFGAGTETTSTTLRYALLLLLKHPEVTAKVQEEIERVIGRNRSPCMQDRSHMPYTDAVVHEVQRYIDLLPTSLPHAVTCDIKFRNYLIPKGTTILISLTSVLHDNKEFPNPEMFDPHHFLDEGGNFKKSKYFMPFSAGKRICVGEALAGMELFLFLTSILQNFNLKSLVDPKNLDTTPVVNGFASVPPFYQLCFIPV

Chain of Cytochrome P450 2C19 (Homo sapiens) (P33261 whole entry, looked up): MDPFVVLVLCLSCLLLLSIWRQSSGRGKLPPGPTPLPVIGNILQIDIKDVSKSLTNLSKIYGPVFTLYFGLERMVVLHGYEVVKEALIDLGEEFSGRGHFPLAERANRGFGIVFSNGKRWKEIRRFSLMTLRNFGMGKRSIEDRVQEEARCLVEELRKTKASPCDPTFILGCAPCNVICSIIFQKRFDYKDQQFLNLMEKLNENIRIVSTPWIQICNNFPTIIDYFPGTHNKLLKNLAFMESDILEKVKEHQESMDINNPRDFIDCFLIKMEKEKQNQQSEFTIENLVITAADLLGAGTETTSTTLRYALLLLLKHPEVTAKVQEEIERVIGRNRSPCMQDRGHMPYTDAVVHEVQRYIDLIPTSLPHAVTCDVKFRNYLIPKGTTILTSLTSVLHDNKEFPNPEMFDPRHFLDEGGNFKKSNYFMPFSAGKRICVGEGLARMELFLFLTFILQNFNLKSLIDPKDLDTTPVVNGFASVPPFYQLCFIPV
Chain of Cytochrome P450 3A4 (Homo sapiens) (P08684 whole entry, looked up, canonical isoform): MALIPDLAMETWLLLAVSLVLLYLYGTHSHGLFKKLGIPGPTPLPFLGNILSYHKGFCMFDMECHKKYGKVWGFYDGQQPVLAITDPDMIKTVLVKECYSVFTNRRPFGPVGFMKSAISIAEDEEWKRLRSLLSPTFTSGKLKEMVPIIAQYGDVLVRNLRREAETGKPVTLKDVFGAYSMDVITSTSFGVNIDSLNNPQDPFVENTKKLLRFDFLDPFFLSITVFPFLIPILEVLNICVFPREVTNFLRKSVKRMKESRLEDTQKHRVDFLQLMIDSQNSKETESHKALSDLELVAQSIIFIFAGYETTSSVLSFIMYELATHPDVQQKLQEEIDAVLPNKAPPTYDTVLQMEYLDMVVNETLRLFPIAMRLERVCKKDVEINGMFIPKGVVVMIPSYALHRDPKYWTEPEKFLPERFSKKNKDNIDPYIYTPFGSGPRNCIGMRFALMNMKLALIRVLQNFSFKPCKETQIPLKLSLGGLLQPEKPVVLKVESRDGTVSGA

As for `C[C@@H]1C[C@H](O[C@@H]2O[C@H](CO[C@@H]3OC[C@](O)(CO)[C@H]3O)[C@@H](O)[C@H](O)[C@H]2O)CC(C)(C)[C@H]1/C=C/[C@@H](C)O`, the Potency result in test [1] and in test [2] was “inactive” throughout.

`CC(=O)NC(CCC(=O)O)C(=O)NCCc1ccc(O)cc1` (stereo unspecified): the Potency entry in test [2] was “inactive”.

Take `COc1c(OC2OC(CO)C(O)C(O)C2O)ccc(O)c1C(=O)OCc1ccccc1O[C@@H]1O[C@H](CO)[C@@H](O)[C@H](O)[C@H]1O` (stereo partly specified): the Potency result in test [1] and in test [2] was “inactive” throughout.

Turning to `CC(/C=C/[C@]1(O)[C@@]2(C)CO[C@@]1(C)C[C@@H](O)C2)=C\C(=O)O[C@@H]1O[C@H](CO)[C@@H](O)[C@H](O)[C@H]1O`, the Potency result in test [2] was “inactive”.

As for `CC1=CCC(C(C)(C)O)CC1` (stereo unspecified), the compound was classed as inactive in test [3], in test [4] and in test [6]. Further, the Potency in test [5] is 3.55 µM (active). Also, the max response in test [7] is -0.821%.

As to `C[C@H]1CC[C@@]2(OC1)O[C@H]1CC3C4CC=C5C[C@H](O)C[C@@H](O[C@@H]6O[C@@H](C)[C@H](O)[C@@H](O)[C@H]6O[C@@H]6O[C@@H](C)[C@H](O)[C@@H](O)[C@H]6O)[C@]5(C)C4CC[C@]3(C)[C@H]1[C@@H]2C` (stereo partly specified), the Potency result in test [1] and in test [2] was “inactive” in each case.

Take `CC1=C(/C=C/C(C)=C/C=C/C(C)=C/CO)C(C)(C)CCC1`: the outcome in test [4] and in test [6] was inactive. Moreover, in test [8], the Potency was 14.1 µM (active). In test [7], the max response is 0.358%.

Regarding `CC(=O)NC(C(=O)OC1CCC(C)(C)C2CC=C3C(=O)OCC3(O)C12C)C(C)C` (stereo unspecified), the Potency result in test [1] and in test [2] was “inactive” throughout.

`NC(=O)c1ccc(OCC2NC(=O)C3CCCN3C2=O)cc1` (stereo unspecified): the Potency result in test [2] is “inactive”.

For the compound `CC1(C)CC2C(O)C3=C(CC(C)(O)C2C1)C(=O)OC3O` (stereo unspecified), the Potency entry in test [1] and in test [2] was “inactive” each time.

For `COC1=CC(=O)C[C@@H](C)[C@]12Oc1cc(OC)cc(OC)c1C2=O`, the Potency entry in test [1] and in test [2] was “inactive” in each case.

For the compound `O=C1Nc2ccc(O)cc2O[C@H]1O[C@@H]1O[C@H](CO)[C@@H](O)[C@H](O)[C@H]1O`, the Potency entry in test [2] was “inactive”.

For the compound `CC1=C(/C=C/C(C)=C/C=C/C(C)=C/C=C/C=C(C)/C=C/C=C(C)/C=C/C2=C(C)CCCC2(C)C)C(C)(C)CCC1`, the compound was classed as inactive in test [3], in test [4] and in test [6]. The Potency result in test [8] and in test [5] was “inactive” in each case. In test [7], the max response is -3.35%.

(Values after PubChem BioAssay (NCATS).)
